# Reference: PubChem BioAssay
# Test system: glycogen synthase kinase-3 (GSK3A per assay name; protocol says GSK3B)
# Experiment: compounds binding glycogen synthase kinase-3 – biochemical, small-molecule microarray, 635 nm fluorescence, GSK3A, primary screen (AID 1103); also: the record names both GSK3A and GSK3B
# Details: fluorescence 635 nm, higher = more signal
row,SMILES,composite z-score
1,CC(CO)N1C(=O)[C@@H]2C3C(=O)OCCC/C=C\[C@H]3OC23C=CCN(C(C)(C)C)C(=O)[C@@H]13 (stereo not given in full),-0.0474
2,CN1C(=O)C2C=CC(C(O)c3ccccc3)N(N(c3ccccc3)c3ccccc3)C2C1=O (stereo not given),-0.372
3,C=CCOC(=O)[C@H]1[C@@H]2C(=O)O[C@@H](c3ccccc3)[C@@H](c3ccccc3)N2[C@@H](c2ccc(OCCOC(=O)[C@@H]3C[C@@H]4C(=O)N[C@@H](CCCCNC(C)=O)C(=O)N4[C@@H]3c3ccc(O)cc3)cc2)[C@]12C(=O)Nc1ccccc12,1.3
4,C[C@H]1C2[C@H](Cc3ccccc3)NC(=O)[C@]23C(=O)N[C@H](Cc2ccccc2)C(=O)N2CCC[C@H]2C(=O)NC/C=C\C/C=C/C3[C@@H]2O[C@]12C (stereo not given in full),-0.298
5,CC(C)C(O)C1C=CC2C(=O)NC(=O)C2N1Nc1ccc(Cl)cc1Cl (stereo not given),-0.234
6,COC(=O)C(CC#Cc1ccc2c(c1)[C@]1(C(=O)N2)[C@H](C(=O)Nc2nc3ccccc3s2)[C@H]2C(=O)O[C@H](c3ccccc3)[C@H](c3ccccc3)N2[C@@H]1c1ccc(O)cc1)C(=O)OC,1.29
7,CC(C)C(O)C1C=CC2C(=O)N(c3ccccc3)C(=O)C2N1Nc1ccc([N+](=O)[O-])cc1 (stereo not given),0.368
8,CC(C)C[C@@H]1NC(=O)[C@@H]2C[C@H](C(=O)NCc3ccc(F)cc3)[C@H](c3cccc(OCCO)c3)N2C1=O,0.615
9,CCCC[C@H]1OB(O)C[C@H]2C1=C(COC)C[C@H]1C(=O)N(C)C(=O)[C@H]12,-0.0431
10,COCCOC(=O)N1C(=O)[C@@]2(c3cc(C#Cc4ccc(OC)cc4)ccc31)[C@H](c1ccccc1OCCO)N1[C@H](c3ccccc3)[C@H](c3ccccc3)OC(=O)[C@H]1[C@@H]2C(=O)NC[C@H](O)c1ccccc1,0.748
11,CCOC(=O)C[C@H]1[C@H](OC(=O)c2ccc(C(=O)c3ccccc3)cc2)[C@@H](NC(=O)c2ccccc2)c2cc(OCCCO)ccc2N1C(=O)c1ccc2ccccc2n1,1.05
12,O=C(c1ccccc1)N1C(=O)[C@@]2(Cc3ccccc31)N=C(c1ccc(OCCCO)cc1)O[C@H]2c1ccccc1,1.33
13,Cc1ccc(N2C(=O)c3ccccc3[C@@H](C(=O)NC3CC3)[C@@H]2c2ccc(CO)cc2)nc1,-0.968
14,[N-]=[N+]=Nc1ccccc1[C@@H]1OC(c2ccc(OCCCO)cc2)=N[C@]1(CCS(=O)(=O)c1ccccc1)C(N)=O,1.23
15,COC(=O)C(CC#Cc1ccc2c(c1)[C@]1(C(=O)N2)[C@H](C(=O)Nc2nc3ccccc3s2)[C@H]2C(=O)O[C@H](c3ccccc3)[C@H](c3ccccc3)N2[C@@H]1c1ccccc1OCCO)C(=O)OC,1.24
16,CCOC(=O)C[C@H]1[C@H](OC(=O)c2ccc(C(=O)c3ccccc3)cc2)[C@@H](NC(=O)CC(C)C)c2cc(OCCCO)ccc2N1C(=O)c1ccc2ccccc2n1,1.25
17,C=CC[C@]1(C(=O)NCc2ccccc2)N=C(c2ccc(OCCCO)cc2)O[C@H]1c1ccccc1N=[N+]=[N-],0.849
18,OCCCC1=CC(c2cccs2)N(Cc2cc3c(cc2Br)OCO3)CC1 (stereo not given),-0.0247

row,SMILES,composite z-score
1,COc1ccc(C#Cc2ccc3c(c2)[C@]2(C(=O)N3)[C@H](C(=O)Nc3nc4ccccc4s3)[C@H]3C(=O)O[C@H](c4ccccc4)[C@H](c4ccccc4)N3[C@@H]2c2ccc(O)cc2)cc1,1.25
2,NC(=O)[C@@H]1[C@H]2C(=O)O[C@H](c3ccccc3)[C@H](c3ccccc3)N2[C@H](c2ccc(O)cc2)[C@@]12C(=O)Nc1ccccc12,-1.04
3,CCCCC(CC)C(O)C1C=CC2C(=O)N(Cc3ccccc3)C(=O)C2N1n1cnnc1 (stereo not given),-0.0058
4,O=C1O[C@H](c2ccccc2)[C@H](c2ccccc2)N2[C@H]1[C@@H](C(=O)N1CCCCCCC1)[C@]1(C(=O)Nc3ccc(C#CCCO)cc31)[C@H]2c1ccccc1OCCO,1.5
5,C=CCNC(=O)[C@H]1[C@@H]2C(=O)O[C@@H](c3ccccc3)[C@@H](c3ccccc3)N2[C@@H](c2ccccc2OCCO)[C@]12C(=O)Nc1ccc(C#CCCO)cc12,-1.03
6,COc1ccc(C#Cc2ccc3c(c2)[C@]2(C(=O)N3)[C@H](c3ccccc3OCCO)N3[C@H](c4ccccc4)[C@H](c4ccccc4)OC(=O)[C@H]3[C@@H]2C(=O)Nc2nc3ccccc3s2)cc1,1.31
7,CN1C(=O)C2C=CC(C(O)C3CC=CCC3)N(N(c3ccccc3)c3ccccc3)C2C1=O (stereo not given),-1.64
8,O=C1O[C@@H](c2ccccc2)[C@@H](c2ccccc2)N2[C@@H](c3ccccc3OCCO)[C@]3(C(=O)Nc4ccccc43)[C@@H](C(=O)Nc3nc4ccccc4s3)[C@H]12,1.02
9,O=C1NC(=O)C2C1C=CC(C(O)c1cc(C(F)(F)F)cc(C(F)(F)F)c1)N2Nc1ccccn1 (stereo not given),-0.164
10,O=C(N1CCCCC1)[C@]1(Cc2ccccc2)N=C(c2ccc(OCCCO)cc2)O[C@@H]1c1ccccc1,0.669
11,CC(C)c1ccc(NN2C(C(O)c3ccc(B(O)O)cc3)C=CC3C(=O)N(c4ccccc4)C(=O)C32)cc1 (stereo not given),1.25
12,NC(=O)NCC#Cc1ccc2c(c1)[C@]1(C(=O)N2)[C@H](c2ccc(O)cc2)N2[C@H](c3ccccc3)[C@H](c3ccccc3)OC(=O)[C@H]2[C@@H]1C(=O)O,-0.928
13,Cc1ccccc1C(O)C1C=CC2C(=O)N(c3ccccc3)C(=O)C2N1Nc1ccc(C(C)C)cc1 (stereo not given),1
14,COc1ccc(CCNC(=O)[C@@H]2c3ccccc3C(=O)N(Cc3ccccc3Cl)[C@H]2c2ccc(CO)cc2)cc1,0.412
15,O=C(NC1CC1)[C@@H]1c2ccccc2C(=O)N(Cc2ccccc2Cl)[C@H]1c1ccc(CO)cc1,1.24
16,Cc1nc2cc(Br)ccc2c(=O)o1,0.778
17,CCN(CC)c1ccc(N2CC=CC34O[C@@H]5C=CCCOC(=O)C5[C@H]3C(=O)N(CCCCCCO)[C@@H]4C2=O)cc1 (stereo not given in full),-0.39
